In PubChem BioAssay (EPA / NIEHS) one finds AC50 and outcome data, which are given here for 14 compounds.

Read-out in test [1]: Collagen III, COL3A1 (gene 1281)
Briefly: BSK_MyoF_CollagenIII: BioMAP Diversity Plus: MyoF Assay for Collagen III Biomarker Activity (AID 2284239). As to conditions: primary human lung fibroblasts. Put shortly:
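Primary human lung fibroblasts (BioMAP MyoF system) exposed 24 h. Collagen III measured by ELISA; positive-direction fit relative to DMSO.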

Test [2] in a line: CCTE_Mundy_HCI_hNP1_Casp3_7: CCTE's Caspase-Glo 3/7 Assay in human neuroprogenitor cells for Apoptosis, Mundy Lab (AID 2284240). Put shortly:
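Neuroepithelial-lineage stem cells from WA09 embryonic cells were treated with chemicals after 40–44 h of culture. Twenty-four hours later, caspase-3/7 activation was detected luminescently after a 30 min room-temperature reagent step, with DMSO as baseline.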

Read-out in test [3]: Interleukin 17F (IL17F), IL17F (gene 112744)
Put plainly: BSK_BT_xIL17F: BioMAP Diversity Plus: BT Assay for Interleukin 17F (IL17F) Biomarker Activity (AID 2284243). As to conditions: primary human B cells with PBMC. Put shortly: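 Human PBMC co-cultured with B cells, compound exposure 24 h; secreted IL-17F quantified by Luminex xMAP, referenced to DMSO control. PBMC viability measured in parallel by Alamar Blue reduction.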

Read-out in test [4]: Actin alpha 1 (ACTA1), ACTA1 (gene 58)
Put plainly: BSK_MyoF_ACTA1: BioMAP Diversity Plus: MyoF Assay for Actin alpha 1 (ACTA1) Biomarker Activity (AID 2284244). To be noted: primary human lung fibroblasts. Put shortly: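 Measured by ELISA: alpha-smooth muscle actin in human primary lung fibroblasts 24 h after dosing, with DMSO as baseline and upward signal change as the fitted direction.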

Read-out in test [5]: Interleukin 2 (IL2), IL2 (gene 3558)
Briefly: BSK_BT_xIL2: BioMAP Diversity Plus: BT Assay for Interleukin 2 (IL2) Biomarker Activity (AID 2284245). As to conditions: primary human B cells with PBMC. Put shortly: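 Secreted interleukin-2 from human B cell/PBMC co-cultures, measured 24 h post-dosing by Luminex multiplex immunoassay. Upward-direction curve fitting against DMSO baseline.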

Read-out in test [6]: Basic fibroblast growth factor (bFGF), FGF2 (gene 2247)
Briefly: BSK_MyoF_bFGF: BioMAP Diversity Plus: MyoF Assay for Basic fibroblast growth factor (bFGF) Biomarker Activity (AID 2284246). To be noted: primary human lung fibroblasts. On the procedure:
BSK_MyoF is a cell-based, multiplexed-readout assay that uses lung fibroblasts, a human […] primary cell, with measurements taken at 24 hours after chemical dosing in a microplate: 96-well plate.BSK_MyoF_bFGF is an assay component measured in the BSK_MyoF assay. It measures bFGF antibody related to regulation of gene expression using ELISA technology.Data from the assay component BSK_MyoF_bFGF was analyzed at the endpoint, BSK_MyoF_bFGF, in the positive analysis fitting direction relative to DMSO as the negative control and baseline of activity. Using a type of binding reporter, gain or loss-of-signal activity can be used to understand protein changes. To generalize the intended target to other relatable targets, this assay endpoint is annotated to the 'growth factor' intended target family, where the subfamily is 'basic fibroblast growth factor '.
The levels of cell surface (or secreted, indicated by the prefix "s") biomarker endpoints were measured by ELISA. Overt cytotoxicity to cells in confluent adherent cultures (all systems other than the BT system) was assessed by measuring total protein levels using sulforhodamine B (SRB) staining in parallel cultures at the time of biomarker measurements, indicated as SRB endpoints. For proliferation assays for adherent cell types, individual cell types are cultured at sub-confluence and relative cell numbers quantified by SRB staining at time points optimized for each system (48 h: 3C and CASM3C systems; 72 h: BT and HDF3CGF systems; 96 h: SAg system). SRB was performed by staining cells with 0.1% SRB after fixation with 10% TCA and reading wells at 560 nm.Viability and proliferation of PBMC (T cells) was quantified by Alamar Blue reduction for the SAg and BT systems. For PBMC viability (referred to as PBMC Cytotoxicity within the assay endpoint names), cells were plated (75,000/well in a 96-well plate) and then chemical samples added for 1 h before addition of activators, SEB and TSST-1 (20 ng/mL final concentration each). Cells were incubated for 90 h. Then, Alamar Blue (20 uL/well) (Invitrogen, Cat DAL1100) was added for 6 h, and the plates were read with a fluorescence microplate reader at 546/580 nm (excitation/emission). For PBMC proliferation, cells were plated and activated as above but incubated for only 16 h prior to addition of Alamar Blue. Plates were read after 6 h.

Read-out in test [7]: Collagen IV, COL4A1 (gene 1282)
Put plainly: BSK_MyoF_CollagenIV: BioMAP Diversity Plus: MyoF Assay for Collagen IV Biomarker Activity (AID 2284247). To be noted: primary human lung fibroblasts. The gist of the method:
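Activity is scored as a signal increase over DMSO in an ELISA for Collagen IV, measured on human lung fibroblasts at 24 h after chemical treatment. Cytotoxicity is checked in parallel cultures by sulforhodamine B total-protein staining.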

Read-out in test [8]: Monokine induced gamma interferon (MIG), CXCL9 (gene 4283)
Put plainly: BSK_KF3CT_MIG: BioMAP Diversity Plus: KF3CT Assay for Monokine induced gamma interferon (MIG) Biomarker Activity (AID 2284248). As to conditions: primary human keratinocytes with fibroblasts. Put shortly: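 Human keratinocyte–foreskin fibroblast co-culture; MIG measured by ELISA 24 h after chemical dosing, fitted upward versus DMSO. Cytotoxicity was assessed in parallel cultures by SRB total-protein staining read at 560 nm.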

Test [9] can be described thus: CCTE_Mundy_HCI_hNP1_CellTiter: CCTE's Cell Titer-Glo 2 Assay in human neuroprogenitor cells for Viability, Mundy Lab (AID 2284241; active = hit-call score of the fitted dose curve at least 0.9, where 1 is the maximum;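 as to AC50: a hit is a drop in ATP luminescence versus DMSO meaning reduced viability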). The gist of the method:
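Measures ATP content in human neural progenitors derived from WA09 embryonic cells. Read-out at 26.5 hours after dosing, with DMSO serving as the negative control and baseline.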
For orientation: ATP-based viability assays read luminescence as a measure of living cells.

The nature of test [10]: CCTE_Mundy_HCI_Cortical_Synap_Neur_Matur_NeuronCount: CCTE's Synaptogenesis and Neurite Maturation Assay in rat cortical cells for Neuron Count, Mundy Lab (AID 2284242; active = hit-call score of the fitted dose curve at least 0.9, where 1 is the maximum;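 as to AC50: neuron number from Hoechst nuclei and MAP2 staining by high-content imaging; hits reduce neuron count versus DMSO baseline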). Put shortly: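 Imaging-based neuron count in rat cortical cultures after chemical exposure from DIV 7 to DIV 12, with AraC added at DIV 5. Activity is fitted relative to DMSO.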

The structures appear in SMILES notation. Values joined by “and” are separate entries in the source; they are usually repeats but may differ in a detail not shown here. Identical values can stand only once. Results filed as inconclusive are left out. Active and inactive are the calls of the source. The calls were made as follows, unless noted: active = hit-call score of the fitted dose curve at least 0.9, where 1 is the maximum; inactive = score below 0.9.

For `NS(=O)(=O)C(F)(F)C(F)(F)C(F)(F)C(F)(F)C(F)(F)C(F)(F)C(F)(F)C(F)(F)F`, the AC50 was 26.2 µM (active) and 28.7 µM (active) in test [1]; 35.5 µM (active) and 45.9 µM (active) in test [3]; 10.9 µM (active) and 12 µM (active) in test [4]; 45.6 µM (active) and 45.4 µM (active) in test [6]; 7.27 µM (active) and 7.31 µM (active) in test [7]; 27.9 µM (active) and 51.6 µM (active) in test [8]. The result in test [2] and in test [5] was inactive.

`Sc1ccccc1`: the result in test [1], in test [3], in test [4], in [5], in [6] and in test [7] was inactive.

For the compound `ClC1=C(Cl)[C@]2(Cl)[C@@H]3[C@@H](Cl)[C@H]4O[C@H]4[C@@H]3C1(Cl)C2(Cl)Cl`, the AC50 in [2] was 30.3 µM (active); in test [9] it was 35.9 µM (active); in test [10] it was 7.22 µM (active).

As for `C=CC(N)=O`, the outcome in test [2], in [9] and in [10] was inactive.

Turning to `O=S(=O)(O)C(F)(F)C(F)(F)C(F)(F)C(F)(F)F`, the outcome in [1], in test [2], in test [9], in test [3], in test [4] and in test [5] was inactive. In addition, the result in test [6], in [7] and in [8] was inactive.

As to `COc1ccc(O)c(C(C)(C)C)c1`, the result in test [2], in [9], in test [10] and in test [8] was inactive.

Turning to `ClC1=C(Cl)[C@]2(Cl)[C@@H]3[C@@H]4C[C@@H]([C@H]5O[C@@H]45)[C@@H]3[C@@]1(Cl)C2(Cl)Cl`, the AC50 is 15 µM (active) in test [2] and 25 µM (active) in test [10].

Take `O=C(O)C(F)(F)C(F)(F)C(F)(F)C(F)(F)C(F)(F)C(F)(F)C(F)(F)C(F)(F)F`: the AC50 is 46.8 µM (active) and 47.6 µM (active) in test [1]; 30 µM (active) and 40.3 µM (active) in [4]; 18.9 µM (active) and 13.9 µM (active) in [7]. The outcome in test [3], in [5], in [6] and in [8] was inactive.

On to `CCOP(=S)(OCC)SCSC(C)(C)C`, for which the call in [2] and in [9] was inactive. The AC50 in test [10] is 9.92 µM (active) and 25.5 µM (active).

With `O=C(O)C(F)(F)C(F)(F)C(F)(F)C(F)(F)C(F)(F)F`, the result in test [1], in [3], in [4], in test [5], in test [6] and in test [7] was inactive. Further, in test [8], the result was inactive.

With `O=S(=O)(O)C(F)(F)C(F)(F)C(F)(F)C(F)(F)C(F)(F)C(F)(F)F`, the outcome in [1], in test [2], in [9], in [3], in test [4] and in test [5] was inactive. Besides, the outcome in test [6], in test [7] and in test [8] was inactive.

With `O=C(O)C(F)(F)C(F)(F)C(F)(F)C(F)(F)C(F)(F)C(F)(F)C(F)(F)C(F)(F)C(F)(F)F`, the AC50 in test [1] is 26.2 µM (active) and 19.1 µM (active); in test [4], 45.3 µM (active) and 23.6 µM (active); in [6] it was 56.9 µM (active) and 55.4 µM (active); in test [7], 7.07 µM (active) and 7.44 µM (active); in test [8], 50.1 µM (active) and 45.2 µM (active). For the same compound, the outcome in [2], in test [9], in test [3] and in test [5] was inactive.

In the case of `Oc1c(Cl)c(Cl)c(Cl)c(Cl)c1Cl`, the AC50 in test [1] is 4.07 µM (active); in test [4], 10.3 µM (active); in test [6] it was 33.5 µM (active); in test [7], 30.6 µM (active). Besides, the result in test [3] and in test [5] was inactive.

Turning to `CO/C=C(/C(=O)OC)c1ccccc1COc1cccc(C(F)(F)F)n1`, the AC50 in [2] was 21.7 µM (active); in [9], 81.5 µM (active); in [10] it was 0.935 µM (active).

Broadly, the AC50 is the concentration at which the activity in the assay is half-maximal.
